Compounds with a hit are over-represented: about 19% of the library has one in this group of screens.
HT1080 IDH1KD tx = HT-1080 IDH1 knockdown cell toxicity (counter line) | HT-1080 IDH1 knockdown viability, ATP luminescence, 48 h | hit rate 2% among 360,000 | Potency, µM (highest dose often 46.1 µM), for inactives: top-dose activity, negative = toxicity, usual class: cytotoxic;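 note: potency is the fitted concentration of half-maximal effect; 0% = DMSO wells and -100% = cell-free medium wells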
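Luminescent ATP read-out (CellTiter-Glo, 10 min at room temperature) after 48 h compound exposure at 37 °C gave viability of IDH1-knockdown HT-1080 cells. Activity was normalised to DMSO and cell-free wells, then fitted as concentration-response curves.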
TDP1 cell CPT = growth inhibition of DT40 Tdp1-/-;hTDP1 cells with camptothecin (screen for TDP1 inhibitors); hit rate 12% among 420,000; AID 686979; Potency, µM (titrated, usually from 46.2 µM), inactives show at the highest dose activity change, negative = growth inhibition, hits mostly inhibitors; chicken DT40 Tdp1-/-;hTDP1 cells + 20 nM CPT, ATP luminescence, 48 h; note: potency is the fitted concentration of half-maximal effect; nearly all actives have a fitted effect of over 55% in size
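Chicken DT40 Tdp1-/- cells complemented with human TDP1, 400 cells/well, exposed to compounds plus 20 nM camptothecin for at least 48 h at 37 C; viability read as ATP content by CellTiter-Glo luminescence.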
HT1080-NT tox = kills 2HG-producing HT-1080-NT fibrosarcoma cells | HT-1080-NT fibrosarcoma viability, CellTiter-Glo ATP luminescence, 48 h | Potency, µM (series often up to 46.1 µM), for the others: at the top dose activity, negative = less viability, actives largely listed as cytotoxic | hit rate 1.6% among 360,000;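 note: NT is the 2HG producing partner of a matched IDH1 knockdown line; potency is the fitted concentration of half-maximal effect; 0% = DMSO-treated cells and -100% = media-only wells without cells; nearly all actives have a fitted effect of over 55% in size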
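Viability by CellTiter-Glo luminescence after 48 h compound exposure at 37C of HT-1080-NT cells (750/well, RPMI, 5% FBS). % activity scaled between DMSO wells and medium-only wells, then curve-fitted and categorized by curve class.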
IL-1B inflam inh = inflammasome signaling inhibition, IL-1 beta readout. activity change, % at 57.5 µM. hit rate 4.7% among 360,000. THP-1 LPS/ATP IL-1B secretion, AlphaLISA, 16 h; active compounds read low; in the data active = activity change below about -50%; inconclusive = mostly about -30% to -49%
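THP-1 cells pretreated 1 hr with compounds (up to 57.5 uM final), then stimulated with LPS (250 ng/mL final) plus ATP (1.25 mM final); secreted IL-1B measured by AlphaLISA after 16 hr, decreased signal indicating inhibition.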
DT40 TDP1 no CPT = qHTS for Inhibitors of human tyrosyl-DNA phosphodiesterase 1 (TDP1): qHTS in cells in absence of CPT; hit rate 15% among 420,000; Potency, µM (doses to about 46.2 µM), for inactives: at the top dose activity change, negative = growth inhibition, usual class: inhibitors; AID 686978, 2013; DT40 Tdp1-/- hTDP1 cells, no CPT, ATP luminescence, 48 h; note: potency is the fitted concentration of half-maximal effect; nearly all actives have a fitted effect of over 55% in size
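No-CPT arm: Tdp1-/-;hTDP1 DT40 cells (400/well) plus compounds, incubated ≥48 hr at 37 °C. Readout CellTiter-Glo luminescence.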
ELG1 repair inh = inhibitors of ELG1-dependent DNA repair in HEK293T cells | HEK293T ELG1-luciferase reporter, luminescence, 16 h; DNA damage induced by 5-fluorouridine | Potency, µM (top dose mostly 46.1 µM), for inactives: at the top dose activity change, negative = inhibition, most hits filed as inhibitors | hit rate 2.3% among 330,000 | AID 504467; note: potency is the fitted concentration of half-maximal effect; nearly all actives have a fitted effect of over 55% in size
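Quantitative HTS, concentration-response format. 2,000 cells/well co-treated with 5-fluorouridine and compound, 16 hr in 5% CO2 at 37 °C; ONE-Glo luminescence read after 30 min.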
An asterisk follows results filed as active; u = inconclusive; x = no result shown; [ ] = dose if it differs, or a comment. Unless noted, calls come from the whole dose curve; as a rule, active = well fitted curve in the direction sought with a large enough effect; inconclusive = small, poorly fitted or top-dose-only effect, or another doubt; inactive = no such curve, though single readings can be large; an effect the other way counts as inactive or inconclusive. Unless noted, % is set by controls: 0 for no effect and ±100 for the full control effect.

SMILES	HT1080 IDH1KD tx	TDP1 cell CPT	HT1080-NT tox	IL-1B inflam inh	DT40 TDP1 no CPT	ELG1 repair inh
Cc1nnc(N2CCC(C(=O)N3CCCCCC3)CC2)c2nn(-c3ccc(Cl)cc3)c(C)c12	0%	18µM*	-14%	-26	u	u
CCC(C(=O)Nc1ccccc1C(=O)OC)n1c(C)c2cnn(-c3ccccc3)c(=O)c2c1C (stereo not drawn)	x	26µM*	x	x	u	x
Cc1ccc2c(c1)N(CC(=O)N1CCCCCC1)C(=O)C(C)O2 (stereo not drawn)	8%	-3%	8%	-4	-22%	18%
O=C(COc1ccccc1Cl)Nc1cc(NC(=O)COc2ccccc2Cl)cc(C(=O)O)c1	-4%	1%	-18%	20	-12%	u
CC(Nc1nc(-c2cccc(Br)c2)cs1)c1nc2cc(Cl)c(N3CCCCC3)cc2n1CCOCCO (stereo not drawn)	u	u	u	-55*	u	u
CNC(=O)c1ccc(NC(=O)CC23CC4CC(CC(C4)C2)C3)cc1	-10%	11%	-7%	16	u	9.2µM*
CCCCCCN1C[C@H](O)[C@@H](n2cc(-c3ccc(F)cc3)nn2)C[C@@H]1c1ccc(Cl)cc1	-3%	u	2%	-27	18µM*	x
CCOC(=O)C1CCN(c2c(C(=O)c3ccccc3)cnc3ccc(CC)cc23)CC1	8%	u	0%	3	18µM*	-12%
NC(=O)C1C(c2ccccc2)=C1c1ccccc1	6%	-24%	1%	8	-8%	u
C=CCN(C(=O)CCC(=O)Nc1cc(C)on1)C(C(=O)NC(C)(C)CC)c1cccc(OC)c1OC (stereo not drawn)	-6%	2%	0%	7	-18%	-8%
CC1CCCCC1NC(=O)CSc1nnc(-c2ccco2)n1N (stereo not drawn)	7%	-4%	10%	6	9%	x
Cc1cccc(C)c1NC(=O)CN(C)C(=O)CC1CC2CCC1C2 (stereo not drawn)	14%	8%	-4%	7	u	27%
CN(C)c1ccc(/C=N/Nc2nc3ccccc3o2)cc1	u	u	-17%	-15	-7%	u
COCCCN1C(=O)C(CC(=O)NCCCCc2ccccc2)CC(C(=O)N(C(C)C)C(C)C)=C1C (stereo not drawn)	16%	u	27%	-11	u	x
CCOC(=O)Cn1nnc(-c2ccc(SC)cc2)n1	11%	7%	6%	17	-2%	17%
O=C(NCCc1c[nH]c2ccccc12)C(=O)NCC(c1ccco1)N1CCN(c2ccccc2F)CC1 (stereo not drawn)	-15%	u	-19%	-2	23µM*	u
Cc1ccccc1NC(=O)Cc1nc(COC(=O)CCNS(=O)(=O)c2ccccc2)cs1	6%	2%	0%	12	-23%	-3%
Cc1ccccc1-c1cccc([C@@H]2C[C@H]3[C@H](CON3C)CN2Cc2cc(Cl)cc(Cl)c2)c1	4%	u	4%	-19	23µM*	x
Fc1ccccc1Cn1c(-c2ccccc2)nc2ccccc21	x	u	x	x	7.3µM*	x
Cc1ccc(N(CN2CCCC2=O)C(=O)c2ccccc2)cc1	-1%	13µM*	0%	30	13µM*	2%
CCOc1ccc(Cl)cc1-c1cc(C(=O)Nc2ccc(OC)nc2)[nH]n1	-12%	u	-1%	-18	u	x
Cc1cc(C)c(S(=O)(=O)NCC(c2ccco2)N2CCc3ccccc3C2)c(C)c1 (stereo not drawn)	6%	u	6%	-10	u	4%
COc1cccc(C(=O)OCC(=O)Nc2sc3c(c2C(N)=O)CCC3)c1O	-2%	-21%	3%[9.24 µM]	23	0%	9%
CCc1ccc(N(C(=O)c2ccco2)C(C(=O)NC2CCCC2)c2ccco2)cc1 (stereo not drawn)	-18%	u	-20%	u	16µM*	x

High-throughput results as filed in PubChem.
